Compounds with a hit are over-represented: about 10% of the library has one in this group of screens.
HP1b chromo inh – blocks HP1-beta chromodomain binding to methylated histone tails | P83916 | AlphaScreen HP1-beta / biotin-H3K9me3 peptide binding | Potency, µM (highest dose often 114 µM), inactives show at the highest dose activity change, negative = inhibition, most hits filed as inhibitors | 390,000 compounds, 0.56% hits | AID 540317; note: potency is the fitted concentration of half-maximal effect; nearly all actives have a fitted effect of over 70% in size
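AlphaScreen: HP1-beta (50 nM) preformed 30 min with biotin-H3(1-18)K9me3 peptide (50 nM) in PBS pH 7.4, 0.01% Tween-20. Compound added for 30 min at RT, then streptavidin donor/nickel chelate acceptor beads (10 ug/mL) for 30 min.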
CtBP-E1A inh – blocks the CtBP interaction with E1A | AlphaScreen GST-E1A/His-CtBP binding, 1536-well; active compounds read low | activity change, % (no concentration beside the values) | 340,000 compounds, 0.49% hits | AID 651724; in the data active = activity change below about -65%; inconclusive = mostly about -30% to -63%; note: % is set by controls: 0 for no effect and ±100 for the full control effect
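In 5 uL wells, 23 nL compound meets equimolar GST-E1A and His-CtBP (5X stock 125 nM each) for 2 h, 37 °C. Beads (5X, 50 ug/mL) then 1 h, 37 °C, dark.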
Six1-Eya2 blk – Six1/Eya2 interaction inhibition. Q15475+O00167. activity change, % (no concentration beside the values). 360,000 compounds, 0.56% hits. AlphaScreen GST-Six1/His-Eya2 binding, biochemical; active compounds read low; in the data active = activity change below about -65%; inconclusive = mostly about -30% to -63%; note: % is set by controls: 0 for no effect and ±100 for the full control effect
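Six1/Eya2 binding was read as AlphaScreen signal after compounds were pinned into GST-Six1 plus His-tagged Eya2 (5X stock 250/500 nM) in pH 8.0 Tris/NaCl/TCEP buffer, beads added, then incubated 1 h, 37 C, dark.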
G9a inh – G9a (human) methyltransferase inhibition; Q96KQ7; G9a H3K9 monomethylation, AlphaScreen, 2 h; Potency, µM (top dose mostly 102 µM), for inactives: at the top dose activity, negative = inhibition, actives largely listed as inhibitors; 350,000 compounds, 8.8% hits; AID 504332; note: potency is the fitted concentration of half-maximal effect; % is set by controls: 0 for no effect and ±100 for the full control effect; nearly all actives have a fitted effect of over 75% in size
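Compounds were preincubated with 20 nM G9a for 15 min, after which biotinylated H3K9 peptide (500 nM) and SAM (20 uM) started a 2 h room-temperature reaction. Monomethylated product was quantified by antibody-based AlphaScreen chemiluminescence.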
JMJD2A Tudor inh – inhibitors of human JMJD2A Tudor domain | AlphaScreen JMJD2A-Tudor / H3K4me3 peptide binding | Potency, µM (highest dose often 114 µM), without a hit: at the top dose activity change, negative = inhibition, most hits filed as inhibitors | 390,000 compounds, 4.4% hits | AID 504339; note: potency is the fitted concentration of half-maximal effect; % is set by controls: 0 for no effect and ±100 for the full control effect; nearly all actives have a fitted effect of over 50% in size
Target sequence (O75164 whole entry, looked up, the tested form may be a part): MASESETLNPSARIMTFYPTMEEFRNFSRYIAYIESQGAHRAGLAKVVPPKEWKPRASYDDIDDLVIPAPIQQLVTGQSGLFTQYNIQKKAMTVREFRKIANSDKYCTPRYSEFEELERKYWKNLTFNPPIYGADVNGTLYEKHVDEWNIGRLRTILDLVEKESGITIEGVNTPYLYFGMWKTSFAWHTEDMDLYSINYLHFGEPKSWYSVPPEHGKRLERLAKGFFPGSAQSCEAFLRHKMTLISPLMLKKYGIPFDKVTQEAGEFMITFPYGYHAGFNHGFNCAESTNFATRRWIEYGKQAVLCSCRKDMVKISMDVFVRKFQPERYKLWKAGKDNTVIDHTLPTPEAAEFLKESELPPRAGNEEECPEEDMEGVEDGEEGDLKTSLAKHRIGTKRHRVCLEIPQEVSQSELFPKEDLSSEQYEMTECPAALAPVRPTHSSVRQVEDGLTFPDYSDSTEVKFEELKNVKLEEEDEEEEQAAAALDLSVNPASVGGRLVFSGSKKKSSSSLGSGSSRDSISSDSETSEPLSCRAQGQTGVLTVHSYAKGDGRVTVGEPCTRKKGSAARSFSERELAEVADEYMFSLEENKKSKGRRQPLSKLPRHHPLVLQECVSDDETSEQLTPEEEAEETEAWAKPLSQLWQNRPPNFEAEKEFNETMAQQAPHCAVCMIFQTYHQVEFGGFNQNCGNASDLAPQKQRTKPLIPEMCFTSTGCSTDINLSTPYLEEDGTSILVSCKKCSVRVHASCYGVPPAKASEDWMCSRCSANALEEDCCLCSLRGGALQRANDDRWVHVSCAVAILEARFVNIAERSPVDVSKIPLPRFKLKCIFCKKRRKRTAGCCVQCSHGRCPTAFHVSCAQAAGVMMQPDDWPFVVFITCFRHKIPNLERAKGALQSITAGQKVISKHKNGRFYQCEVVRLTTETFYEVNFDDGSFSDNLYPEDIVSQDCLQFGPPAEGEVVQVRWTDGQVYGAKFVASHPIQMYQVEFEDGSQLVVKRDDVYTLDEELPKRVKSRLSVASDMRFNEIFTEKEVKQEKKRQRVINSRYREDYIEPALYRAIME
BAZ2B inh – inhibitors of human BAZ2B bromodomain. AlphaScreen BAZ2B-H3K14Ac peptide displacement. Potency, µM (highest dose often 114 µM), for inactives: at the highest dose activity change, negative = inhibition, usual class: inhibitors. 360,000 compounds, 4.4% hits; note: potency is the fitted concentration of half-maximal effect; % is set by controls: 0 for no effect and ±100 for the full control effect; nearly all actives have a fitted effect of over 60% in size
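In this displacement format the biotinylated H3(5-23) peptide acetylated at Lys14 serves as ligand at 50 nM, with BAZ2B at 50 nM in PBS pH 7.4 containing 0.01% Tween-20. Donor and acceptor beads are 10 ug/mL final.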
* marks the source's active call; other numbers are inactive results; ? = inconclusive; . = no result shown; [ ] = dose if it differs, or a comment. Unless noted, calls come from the whole dose curve; as a rule, active = well fitted inhibition curve with a large enough effect; inconclusive = small, poorly fitted or top-dose-only effect; inactive = no such curve, though single readings can be large or run the other way.

SMILES	HP1b chromo inh	CtBP-E1A inh	Six1-Eya2 blk	G9a inh	JMJD2A Tudor inh	BAZ2B inh
Cc1ccc(S(=O)(=O)N/N=C/c2cccc(OC3CSC3)c2)cc1	15%	-14	-13	8.9µM*	-23%	-5%
COc1ccccc1Nc1ccc(NS(=O)(=O)c2ccc(C(C)=O)cc2)cc1	?	?	-16	35µM*	40µM*	?
S=C(c1ccc(-c2ccc(Br)cc2)o1)N1CCCCC1	-13%	-17	-26	79µM*	?	-5%
CC(=O)c1c(C)nc2nc(-c3ccccc3)nn2c1C	13%	.	.	2%[59 µM]	-2%	-9%
CC(C)c1ccc(NC(=O)CSC2=Nc3ccccc3C3=NC(CC(=O)NCc4ccco4)C(=O)N23)cc1 (stereo not drawn)	-5%	.	.	2%[59 µM]	?	?
O=C(COC(=O)/C=C/c1ccco1)NC1CCCCC1	-37%	-1	-15	15%[12.7 µM]	?	-3%
Cc1ccc2[nH]c(=O)c(CN(Cc3ccc4c(c3)OCO4)Cc3nnnn3Cc3ccco3)cc2c1	1%	-16	-19	?	-32%	-25%
Cc1cc(OC(=O)c2ccc(C)c(C)c2)c([N+](=O)[O-])c(=O)[nH]1	18%[57 µM]	.	5	-15%	1%	-20%
O=C(C(=O)N1CCN(c2ccccc2)CC1)c1ccncc1	.	4	0	.	.	.
S=C(Nc1ccc(Cl)c(Cl)c1)N1CCCC1	15%	-11	-16	19%	-15%	3%
Cc1cc2c(cc1C)-n1nnnc1C(N1CCN(C(=O)OCc3ccccc3)CC1)C(=O)N2 (stereo not drawn)	.	-11	-4	.	.	.
Cc1csc(Sc2ccc(C(=O)OCC(=O)Nc3ccc(F)cc3[N+](=O)[O-])cc2[N+](=O)[O-])n1	0%	2	-5	35µM*	?	-33%
Nn1c(SCCOc2ccccc2)nnc1-c1cccnc1	25%	7	5	50µM*	-16%	-3%
Cc1ccc(CNc2ccc(CNc3ncn[nH]3)cc2)cc1	-7%	-1	-12	?	?	?
O=C(CCNC(=O)c1ccco1)Nc1ccccc1OC(F)F	-5%	4	9	8%	-4%	-10%
O=C(CSc1nc(=O)n2ccccc2n1)Nc1cccc2ccccc12	15%	-1	-3	50µM*	?	-2%
N#CC1=C(N)Oc2c(ccc3ccccc23)C1c1cccs1 (stereo not drawn)	-5%	-20	-11	7.1µM*	-30%	?
NNC(=O)c1nc[nH]c1C(=O)Nc1ccccn1	38%	.	-15	-31%	2.8µM*	2.5µM*
CO/C=C\C=C/c1nnn(-c2ccc(Cl)cc2)n1	44%	3	-9	50µM*	-6%	-11%
CCOc1ccc(C(=O)Nc2cccc(C)n2)cc1	30%	15	7	50µM*	-23%[11.4 µM]	-9%
Cc1cc(NC(=O)CCN2CCC(C(N)=O)CC2)ccc1Br	12%	-7	0	11%[59 µM]	-12%	-5%
COc1cc(=O)n2c(-c3ccccc3)csc2n1	62%	-3	-1	-15%[59 µM]	-4%[11.4 µM]	-7%
COc1ccccc1-c1sc2cc3c(cc2c1-c1ccc2c(c1)OCO2)OCO3	38%	-9	-5	8%[0.501 µM]	-35%	79µM*
CCN(CC)CCC(c1cc(OC)c(OC)c(OC)c1)c1c(OC)cc(OC)c2c(C)cc(=O)oc12 (stereo not drawn)	16%	-1	2	17%[59 µM]	-25%	9%
COc1ccc(C)cc1NC(=O)c1ccccc1NS(=O)(=O)c1ccc(Cl)s1	37%	.	-5	.	-12%	-15%
SMILES	HP1b chromo inh	CtBP-E1A inh	Six1-Eya2 blk	G9a inh	JMJD2A Tudor inh	BAZ2B inh
Cn1c2cc(C=O)sc2c2cnn(Cc3ccccc3F)c(=O)c21	.	.	.	.	-18%	.
CCCS(=O)(=O)N1CCN(Cc2ccccc2C(F)(F)F)CC1	?	8	1	10µM*	20µM*	-111%
Cc1ccc(SCC(=O)NNC(=O)CNC(=O)c2ccccc2F)cc1	13%[57 µM]	0	3	.	-15%	.
COc1ccccc1CN1CCN(Cc2ccco2)CC1	?	1	-4	45µM*	4µM*	25µM*
COc1cc(OC)cc(C(=O)NNC(=O)c2ccccn2)c1	37%	-90*	-92*	34%	-30%	-4%
CCCCN(C)c1c(C)nc2ccc(C(=O)NCc3ccc4c(c3)OCO4)cn12	.	0	-3	.	.	.
CCCCS(=O)c1c(O)c2ccccc2[nH]c1=O (stereo not drawn)	29%	0	-3	32µM*	-13%	-7%
COc1ccc(S(=O)(=O)N2CCC(C(=O)NCCC(=O)NCc3ccccc3OC)CC2)cc1	5%	6	5	49%	-17%	-2%
CC(=O)N1CCCc2cc(S(=O)(=O)N(C)CC(=O)Nc3ccc(C(C)C)cc3)ccc21	28%[57 µM]	.	.	-28%[59 µM]	-4%	1%
c1ccc(CCNCCCOc2cccc3ccccc23)cc1	-31%	-16	-5	-5%[12.7 µM]	40µM*	-35%
CCCOP(=O)(c1ccc(N(C)C)cc1)C(Nc1ccccc1)c1ccc(C)cc1 (stereo not drawn)	?	0	-15	-2%	-26%	?
COc1cc(OC)nc(NC(C)=O)n1	28%	8	-1	.	3%	8%
CN(CC(=O)Nc1ccccc1Cl)C(=O)COC(=O)c1ccccc1[N+](=O)[O-]	11%	6	-1	-49%	-12%	3%
CCOC(=O)C(=CNc1ccc(C(F)(F)F)cc1Cl)C(=O)OCC	97%	5	2	121%	59%	24%
COc1ccc(/C(C)=N/NC(=S)NCCc2ccccc2)cc1	-13%	-17	-15	-40%	?	25µM*
CCOC(=O)c1oc2ccc(S(=O)(=O)n3nc(-c4cc(OC)cc(OC)c4)cc3N)cc2c1C	37%	.	.	-3%[59 µM]	-31%	-20%
CCCCCC(=O)NC(=S)NC1C2CC3CC(C2)CC1C3 (stereo not drawn)	56%	7	11	45µM*	0%	-4%
C=CCNCCCCOc1ccc(OCc2ccccc2)cc1	-22%	.	-7	10µM*	35µM*	50µM*
CCCc1cc(=O)[nH]c(SCC(=O)N2CCN(S(=O)(=O)c3ccc(Cl)cc3)CC2)n1	31%	44	33	0%[59 µM]	-3%	12%
O=C1ON=C(c2ccc([N+](=O)[O-])cc2)/C1=C/c1ccccc1O	32%	-1	-4	79µM*	-13%	-24%
CS(=O)(=O)NCCCNc1ccc(Cl)cc1[N+](=O)[O-]	-13%	-1	-4	?	13%	?
